HCMV inh: inhibitors of human cytomegalovirus; HFF cells, HCMV-luciferase reporter, 72 h; hits give low values; activity change, negative = inhibition, % at 57.5 µM; 4.5% of 410,000 active; in the data active = activity change below about -60%; inconclusive = no clear call, values can overlap the other calls; inactive = above about -39%; also: % is scaled to controls: 0 for no effect and ±100 for the full control effect
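Two-dose cell screen: HFF monolayers treated with compounds and infected with luciferase-expressing HCMV at 1 PFU/cell, 72 h at 37C, then lysed for luciferase measurement.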
LASV entry inh: Lassa virus entry inhibition; Potency, µM (titrated, usually from 37.9 µM), for inactives: at the top dose activity change, negative = inhibition, usual class: inhibitors; Lassa virus pseudotype entry inhibition, cell reporter; AID 540256; 1.2% of 300,000 active; calls by dose curve; tested in HEK293 cells; also: potency is read from the fitted curve at half-maximal effect; % is scaled to controls: 0 for no effect and ±100 for the full control effect; nearly all actives have a fitted effect of over 50% in size
SARS PLpro yeast: blocks SARS-CoV papain-like protease in a yeast assay; Potency, µM (doses to about 32.9 µM), for inactives: top-dose activity, positive = growth rescue, hits mostly activators; S. cerevisiae expressing SARS-CoV PLpro, growth rescue; 0.19% of 330,000 active; calls by dose curve; also: potency is read from the fitted curve at half-maximal effect; 0% is about no effect; nearly all actives have a fitted effect of over 55% in size
FMDV antiviral: antivirals against foot and mouth disease virus; FMDV antiviral cell-based qHTS; Potency, µM (titrated, usually from 57.9 µM), without a hit: at the highest dose activity change, negative = inhibition, usual class: inhibitors; 1.2% of 410,000 active; AID 1159524; calls by dose curve; tested in HEK293T cells; also: read-out not given here; potency is read from the fitted curve at half-maximal effect; % is scaled to controls: 0 for no effect and ±100 for the full control effect; nearly all actives have a fitted effect of over 45% in size
MARV entry inh: Marburg virus entry inhibition; Marburg virus pseudotyped entry inhibition, cell reporter; Potency, µM (top dose mostly 37.8 µM), without a hit: at the top dose activity change, negative = inhibition, hits mostly inhibitors; 1.8% of 300,000 active; calls by dose curve; tested in HEK293 cells; also: potency is read from the fitted curve at half-maximal effect; % is scaled to controls: 0 for no effect and ±100 for the full control effect
HCV inh: blocks hepatitis C virus; Potency, µM (top dose mostly 41.8 µM), without a hit: top-dose activity change, negative = inhibition, hits mostly inhibitors; Huh7.5.1 HCVcc-Cre infection, luciferase reporter, 44 h; 3.4% of 340,000 active; active = well fitted inhibition curve with a large enough effect; inconclusive = small, poorly fitted or top-dose-only effect, or another doubt; inactive = no such curve, though single readings can be large or run the other way; also: potency is read from the fitted curve at half-maximal effect; % is scaled to controls: 0 for no effect and ±100 for the full control effect
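Cells (1,000/well) were plated 4 h before compound, then infected with HCVcc-Cre virus (~0.5 moi). After 44 h further culture, infection was read as luciferase luminescence following a 15 min substrate incubation at room temperature.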
An asterisk follows results filed as active; ? = inconclusive; . = no result shown; ! = not active in a repeat; [ ] = another dose, or the depositor's remark. The list is not random: actives were taken first. Their share in the collection is about 8%.

SMILES	HCMV inh	LASV entry inh	SARS PLpro yeast	FMDV antiviral	MARV entry inh	HCV inh
S=C(NCCc1ccccc1)Nc1ccc(Cl)cc1	-79*	4%	6%	35%	20%	?
COc1ccccc1-c1cc2c(Nc3ccc(NC(C)=O)cc3)nccc2[nH]1	-5	.	.	.	.	.
O=C(NCCc1cn2ccccc2n1)c1cc(COc2ccc3ncccc3c2)on1	-76*	-23%	0%	11µM*	5.6µM*	2.5µM*
COc1c(Cl)cc(C(=O)N(Cc2ccc(C)o2)C2CCS(=O)(=O)C2)cc1Cl (stereo not given)	27	6%[46.1 µM]	.	-14%	-6%[46.1 µM]	.
O=C([C@H](c1ccccc1)N1CCOCC1)N1CCOCC1	.	.	.	.	29%[46.1 µM]	.
CCNC(=O)N[C@H]1CC[C@@]23CCCN2C(=O)CCC[C@H]3[C@H]1C	-6	.	.	.	.	.
CCCN(CCC)C(=O)CCSCCC(=O)N(CCC)CCC	-102*	-1%	12%	-7%	-13%	3%
CCn1c(C)nc2cc(-c3nc4n(n3)Cc3ccccc3-4)ccc21	.	?	-33%	0.79µM*	?	-25%
COc1ccccc1NC(=O)c1cccc(S(=O)(=O)N2CCN(Cc3ccccc3)CC2)c1	-8	?	1%	-29%	-17%[46.1 µM]	10µM*
CC(CCN1CCCCc2nc(C)c(C)cc21)=NO[C@H](C)c1cn([C@@H]2COC[C@@H]2O)nn1	.	.	.	.	4%[14.2 µM]	.
CN(CC(=O)Nc1cccc(F)c1)C(=O)c1cccc(S(=O)(=O)N2CCN(Cc3ccccc3)CC2)c1	?	.	.	-47%	.	.
Cc1nn(-c2ccccn2)c2nc(-c3cccs3)cc(C(=O)NCc3ccco3)c12	-37	0%	3%	0%	-23%	35µM*
COc1ccc(-c2[nH]ncc2-c2ccc3c(c2)OCCO3)c(O)c1	-82*	?	.	?	-14%[46.1 µM]	?
COC(=O)c1ccccc1NC(=O)C1CC=CCC1C(=O)O (stereo not given)	-60*	2%	1%	9%	30%	15%
O=c1oc2ccc(Br)cc2cc1-c1csc(-c2ccccc2)n1	2	?	.	-7%	.	.
O[C@H]1C[C@H](c2ccccc2)N(CC2CCCCC2)C[C@@H]1n1cc(-c2ccc(F)cc2)nn1	-101*	.	.	?	.	.
Cc1[nH]c2ccccc2c1C=NNC(=O)c1cc(-c2cccnc2)nc2ccccc12	9	.	1%	-29%	.	?
CC(=O)Nc1ccc(Oc2ccccc2)cc1	-36	.	2%	-4%	.	12%
COc1ccc(CN2CCOc3ccc(CN4CCCCC4CO)cc3C2)c(OC)c1 (stereo not given)	.	.	.	-2%	.	.
CC(=O)Nc1ccc(S(=O)(=O)N2CCN(c3ccc(C)c(C)c3)CC2)cc1	-5	3%[46.1 µM]	.	-24%	10%[46.1 µM]	.
COc1ccc(N2CCN(C(=O)c3cccc(S(=O)(=O)N4CCc5ccccc54)c3)CC2)cc1	-8	?	-2%	-6%	?	?
Cc1cc(S(=O)(=O)N(Cc2ccc(F)cc2)CC2CCCO2)ccc1-n1cnnn1 (stereo not given)	-3	?	2%	.	1%	2%
NC(=O)[C@@H]1CCCN1C(=O)CCN1Cc2ccccc2OC(c2ccccc2F)C1 (stereo not given in full)	.	.	.	-10%	.	.
Fc1cccc(CSc2nc(NCCc3ccccc3)c3ccccc3n2)c1	35	-3%[46.1 µM]	.	-29%	.	.
COc1cccc(CNC(=O)CSC2=Nc3ccccc3N=C(c3ccc(F)cc3)C2)c1	-25	-21%[46.1 µM]	.	0%	.	.
SMILES	HCMV inh	LASV entry inh	SARS PLpro yeast	FMDV antiviral	MARV entry inh	HCV inh
O=C(Nc1ccc(F)c(F)c1)c1ccc(-n2cncn2)c([N+](=O)[O-])c1	-18	.	-8%	-14%	.	22µM*
CCc1cccc(C)c1NC(=O)Cn1nc(C)c2nn(-c3ccc(Cl)cc3)c(C)c2c1=O	-62*	-24%[46.1 µM]	.	-24%	.	.
CCOC(=O)c1nn(-c2ccc(C)cc2)c(C)c1C(C)=O	51	-7%	.	8%	-6%[46.1 µM]	-24%
Cc1nc(N2CCOCC2)c2c(C(=O)N(C)Cc3ccccc3)c(C)oc2n1	1	8%[46.1 µM]	.	-9%	.	.
CCOC(=O)C1CCN(C(=O)c2ccc3c(c2)sc2nc(-c4ccc(OC)cc4)cn23)CC1	.	13%[46.1 µM]	.	-29%	.	.
COC(=O)c1cc(NC(C)=O)ccc1N1CCOCC1	8	-1%[46.1 µM]	2%	-10%	1%[46.1 µM]	2%
CCCC(CCC)C(=O)Nc1ccc2c(c1)N(C(=O)CCN1CCN(C)CC1)c1ccccc1CC2	-29	-1%	1%	-18%	11µM*	?
COc1cc(NS(=O)(=O)c2ccc(NC(C)=O)cc2)nc(OC)n1	67	-5%	2%	-3%	?	21%
Cc1ccc2nc(SCCC#N)nc(C)c2c1	-36	1%	-6%	-1%	?	10µM*
CCCCn1c(O)c(C(CC)=NC(C)c2ccccc2)c(=O)[nH]c1=O (stereo not given)	10	?	1%	-27%	?	?
COCCNC(=O)c1cccc2c1C(=O)c1ccc(N3CCOCC3)cc1S2(=O)=O	-102*	.	-5%	-4%	.	0%
Cc1ccc(Cl)cc1N1CCN(C(=O)c2cnn(-c3ccc(Cl)cc3)c2C2CCNCC2)CC1	-101*	?	.	-25%	.	.
NC(=O)CCCn1c(C(=O)c2cc(Cl)c(N)c(Cl)c2)c2ccc([N+](=O)[O-])cc2[n+]1[O-]	-13	.	1%	?	.	11µM*
COc1ccccc1N(C)S(=O)(=O)c1ccc(C(=O)Nc2cccc(Br)c2)cc1	46	?	-1%	?	?	13µM*
COc1ccc2[nH]cc(CCN=C(NC(=O)c3ccccc3OC)Nc3nc(C)cc(C)n3)c2c1	-96*	?	.	?	?	.
O=c1cc(-c2ccccc2)[nH]n1-c1nc2ccccc2[nH]1	-84*	?	13%	-20%	?	?
Fc1ccc(-c2nnc(NC3=NCCCCC3)o2)cc1	-83*	1µM*	-8%	10µM*	?	-15%
CCOC(=O)c1ccc(NC(=O)CSc2nccn2Cc2ccc(OC)cc2)cc1	-36	?	.	-23%	.	.
COCCCC/C(=N\OCCN)c1ccc(C(F)(F)F)cc1	19	6.5µM*	-1%	-21%	10µM*	16µM*!
COc1cc(OC)c(OC)cc1/C=N/Nc1nc2ccccc2[nH]1	3	.	0%	-8%	.	-8%
